Results: PubChem BioAssay (NCATS)
Several values for one entry are separate records, joined by “and”; a condition that tells them apart may be missing. Equal entries are not always repeated. Inconclusive results are not listed. Activity calls are given as the source filed them. Calls come from the whole dose curve; as a rule, active = well fitted curve in the direction sought with a large enough effect; inconclusive = small, poorly fitted or top-dose-only effect, or another doubt; inactive = no such curve, though single readings can be large; an effect the other way counts as inactive or inconclusive.

How the values were obtained:
[1] = qHTS to identify inhibitors of the type 1 interferon - major histocompatibility complex class I in skeletal muscle: primary screen against the NCATS LOPAC collection (AID 1347405);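 note: human myoblasts with HiBiT tag on endogenous HLA-B stimulated by IFN-beta; lytic HiBiT luminescence reporting HLA-B protein level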; note: potency is the fitted concentration of half-maximal effect
Method in brief: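 HLA-B HiBiT myoblasts, IFN-b 4 ng/ml, dexamethasone-free medium; compounds 7-pt 1:4.3 titration, top 46 uM final; 24 h at 37 C; Nano-Glo HiBiT lytic reagent, 10 min RT, luminescence.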

[2] = qHTS to identify inhibitors of the type 1 interferon - major histocompatibility complex class I in skeletal muscle: primary screen against the NCATS Pharmaceutical Collection (AID 1347407);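 note: luminescence of HiBiT knocked into endogenous HLA-B as interferon-induced MHC class I level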; note: potency is the fitted concentration of half-maximal effect
Method in brief: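 Compounds […] were added to CRISPR-engineered HLA-B-HiBiT C25cl48 human myoblasts with 4.0 ng/ml IFN-beta. After 24 hrs at 37 C, cells were lysed and HiBiT luminescence measured.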

[3] = qHTS for inhibitors of adenylyl cyclases using a fission yeast platform: a pilot screen against the NCATS LOPAC library (AID 1347410)
Method in brief: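 GFP from fbp1-GFP reporter, read by Acumen laser cytometry, indicates AC inhibition in fission yeast expressing AC9, GNAS and PDE4D2. Cells grown 18 h in the dark at 30C with compounds, final up to 57 uM.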

[4] = qHTS to identify inhibitors of the type 1 interferon - major histocompatibility complex class I in skeletal muscle: primary screen against the NCATS Mechanism Interrogation Plate v5.0 (MIPE) Libary (AID 1347411); note: nearly all actives have a fitted effect of over 65% in size; note: potency is the fitted concentration of half-maximal effect
Method in brief: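 HLA-B HiBit myoblasts, dexamethasone-free medium + 4 ng/ml IFN-b, 24 h compound, 11-pt 1:3 from 46 uM final. Readout: Nano-Glo HiBiT lytic luminescence after 10 min lysis, RT.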

[5] = target: Protein phosphatase 1D (Homo sapiens) (UniProt O15297); assay: RapidFire Mass Spectrometry qHTS Assay for Modulators of WT P53-Induced Phosphatase 1 (WIP1) (AID 1347424);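 note: amount of dephosphorylated VEPPL-S-QETFS peptide product formed by WIP1; series mostly up to about 63 µM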
Chain of Protein phosphatase 1D (Homo sapiens) (O15297 whole entry, looked up): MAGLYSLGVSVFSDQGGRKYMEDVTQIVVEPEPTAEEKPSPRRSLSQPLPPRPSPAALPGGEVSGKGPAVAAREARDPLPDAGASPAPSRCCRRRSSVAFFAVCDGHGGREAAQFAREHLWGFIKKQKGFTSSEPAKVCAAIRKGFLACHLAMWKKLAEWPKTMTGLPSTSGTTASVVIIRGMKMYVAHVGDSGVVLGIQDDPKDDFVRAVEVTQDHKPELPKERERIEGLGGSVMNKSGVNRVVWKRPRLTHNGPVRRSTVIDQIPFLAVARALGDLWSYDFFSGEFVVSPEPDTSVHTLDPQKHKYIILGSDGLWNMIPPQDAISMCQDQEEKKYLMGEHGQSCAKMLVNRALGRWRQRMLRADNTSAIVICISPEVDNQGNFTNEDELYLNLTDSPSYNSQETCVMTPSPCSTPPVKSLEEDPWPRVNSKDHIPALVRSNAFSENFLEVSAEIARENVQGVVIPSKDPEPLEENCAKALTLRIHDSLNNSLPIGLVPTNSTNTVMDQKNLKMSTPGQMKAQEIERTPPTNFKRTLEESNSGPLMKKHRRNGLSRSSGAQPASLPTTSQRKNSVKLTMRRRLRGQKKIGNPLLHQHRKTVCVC
Method in brief: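 RapidFire mass spectrometry measured dephosphorylated peptide after 5 min room-temperature reaction of 2 uM VEPPL-pS-QETFS with 10 nM WIP1 (50 mM Tris-HCl pH 7.5, 30 mM MgCl2, 0.1 mM EGTA, BSA), following 1 hr compound preincubation; 1 uM isotope-labelled product standard.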

[6] = target: Protein phosphatase 1D (Homo sapiens) (UniProt O15297); assay: Rhodamine-PBP qHTS Assay for Modulators of WT P53-Induced Phosphatase 1 (WIP1) (AID 1347425)
Method in brief: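 5 nM WIP1 + 10 uM Rh-PBP, 50 mM Tris pH 7.5, 30 mM MgCl2, 1 mM TCEP, 0.1 mM EGTA, BSA; cpds pinned, 1 hr RT; + 10 uM phosphopeptide; fluorescence 1-min reads x 11 min; delta = f1 - f0.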

[7] = Validation qHTS assay for inhibitors of Activation Induced Cytidine Deaminase (AID): UDG Counterscreen signal (AID 1347427); note: potency is the fitted concentration of half-maximal effect
Method in brief: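 Fluorescence at 560 nm excitation, 665 nm emission reports UDG signal after 250 mM NaOH (2x) addition and 30 min. Enzymes (AID 1 uM, UDG 2 U/mL, at 4/3x) preincubated 10 min with compound, then 4 h with 4x 250 nM DJC20/DJC23 substrate at room temperature.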

[8] = target: Single-stranded DNA cytosine deaminase (Homo sapiens) (UniProt Q9GZX7); assay: Validation qHTS assay for inhibitors of Activation Induced Cytidine Deaminase (AID): AID signal (AID 1347429); note: potency is the fitted concentration of half-maximal effect
Chain of Single-stranded DNA cytosine deaminase (Homo sapiens) (Q9GZX7 whole entry, looked up): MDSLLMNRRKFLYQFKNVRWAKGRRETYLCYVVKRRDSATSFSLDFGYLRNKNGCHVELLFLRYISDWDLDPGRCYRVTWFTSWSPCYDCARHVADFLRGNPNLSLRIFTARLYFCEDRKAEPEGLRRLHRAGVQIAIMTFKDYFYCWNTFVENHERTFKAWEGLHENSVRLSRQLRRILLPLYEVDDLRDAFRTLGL
Method in brief: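 AID+UDG coupled FRET deamination; cpds up to 114 uM final; DJC20/DJC23 substrate, 4 hr RT; NaOH stop, 30 min RT; read Ex 540/Em 590.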

[9] = Primary qHTS for inhibitors of La Crosse Virus (LACV) - induced cell death in SH-SY5Y cells (AID 1508616);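 note: top concentration of the series differs between compounds; higher means more rescue of cells from virus-induced death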
Method in brief: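 Cytopathicity rescue screen: compounds pinned onto SH-SY5Y cells, which are then infected with LACV (MOI 0.01) and held 6 days at 37C. Percent activity is scaled between infected DMSO control and uninfected DMSO control.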

[10] = target: Calcium and integrin-binding protein 1 (Homo sapiens) (UniProt Q99828); assay: Confirmatory qHTS for Identification of Calcium Integrin Binding Protein 1 (CIB1) Competitor (AID 1508617); details: CIB1 binding competition assay, biochemical qHTS; note: potency is the fitted concentration of half-maximal effect; nearly all actives have a fitted effect of over 65% in size
Chain of Calcium and integrin-binding protein 1 (Homo sapiens) (Q99828 whole entry, looked up): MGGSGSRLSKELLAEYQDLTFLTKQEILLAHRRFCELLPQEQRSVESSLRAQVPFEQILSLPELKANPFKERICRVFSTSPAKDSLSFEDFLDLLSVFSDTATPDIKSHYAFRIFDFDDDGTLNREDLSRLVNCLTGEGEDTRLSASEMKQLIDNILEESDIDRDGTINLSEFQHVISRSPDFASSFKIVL
Method in brief: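 Confirmatory qHTS measures displacement of a FITC-alphaIIb peptide (100 nM) from CIB1-GST (1 uM) by fluorescence polarization. Calcium-containing HEPES buffer, pH 7.4; two 15 min room-temperature incubations.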

Measured: Potency

COc1ccc2[nH]cc(CCNC(C)=O)c2c1
not listed: [10]
inactive: all other assays above

NC12CC3CC(CC(C3)C1)C2
not listed: [10]
inactive: all other assays above

CCOC(=O)c1ncn2c1CN(C)C(=O)c1cc(F)ccc1-2
not listed: [9] | [10]
inactive: all other assays above

CC(C)(Oc1ccc(C2CC2(Cl)Cl)cc1)C(=O)O (stereo not drawn)
not listed: [10]
inactive: all other assays above

N[C@@H](Cc1c[nH]c2ccc(O)cc12)C(=O)O
not listed: [10]
inactive: all other assays above

CN(Cc1cnc2nc(N)nc(N)c2n1)c1ccc(C(=O)N[C@@H](CCC(=O)O)C(=O)O)cc1
not listed: [9] | [10]
inactive: all other assays above

CN1CCN(CCCN2c3ccccc3Sc3ccc(Cl)cc32)CC1
not listed: [4] | [9] | [10]
inactive: all other assays above

Clc1ccc2nsnc2c1NC1=NCCN1
not listed: [10]
inactive: all other assays above

NCCS(=O)(=O)O
not listed: [10]
inactive: all other assays above

CC[C@@]1(O)C(=O)OCc2c1cc1n(c2=O)Cc2cc3c(CN(C)C)c(O)ccc3nc2-1
inactive: [3] | [5] | [6] | [9]
active: [1] 3.55 µM | [2] 10.5 µM

CN(C)CCCN1c2ccccc2CCc2ccc(Cl)cc21
not listed: [10]
inactive: all other assays above

CN1C(C(=O)Nc2ccccn2)=C(O)c2ccccc2S1(=O)=O
not listed: [10]
inactive: all other assays above

CN(C)CCC=C1c2ccccc2C=Cc2ccccc21
not listed: [9] | [10]
inactive: all other assays above

CN(C)CCOC(c1ccccc1)c1ccccc1
not listed: [10]
inactive: all other assays above

NC(=O)NO
not listed: [9] | [10]
inactive: all other assays above

O=C1c2c(O)ccc(O)c2C(=O)c2c(NCCNCCO)ccc(NCCNCCO)c21
active: [1] 2.24 µM | [2] 11.8 µM | [4] 0.93 µM | [7] 31.6 µM | [8] 10 µM | [10] 22.4 µM and 20 µM
inactive: [3] | [5] | [6]

CCC1(C)CC(=O)NC1=O (stereo not drawn)
not listed: [9] | [10]
inactive: all other assays above

O=C(c1ccc(F)cc1)C1CCN(CCn2c(=O)[nH]c3ccccc3c2=O)CC1
not listed: [4] | [10]
inactive: all other assays above

CCOC(=O)Nc1ccc(NCc2ccc(F)cc2)nc1N
inactive: [2] | [3] | [4] | [5]

C[C@H]1c2cccc(O)c2C(O)=C2C(=O)[C@]3(O)C(O)=C(C(N)=O)C(=O)[C@@H](N(C)C)[C@@H]3[C@@H](O)[C@@H]21
not listed: [9] | [10]
inactive: all other assays above

Cc1cn([C@H]2C=C[C@@H](CO)O2)c(=O)[nH]c1=O
not listed: [4] | [9] | [10]
inactive: all other assays above

CC(C(=O)O)c1cccc(C(=O)c2ccccc2)c1 (stereo not drawn)
not listed: [10]
inactive: all other assays above

Nc1nnc(-c2cccc(Cl)c2Cl)c(N)n1
not listed: [7] | [8] | [10]
inactive: all other assays above

CCCNCC(O)COc1ccccc1C(=O)CCc1ccccc1 (stereo not drawn)
not listed: [9] | [10]
inactive: all other assays above

CCN1CCCC1CNC(=O)c1cc(S(=O)(=O)CC)c(N)cc1OC (stereo not drawn)
not listed: [9] | [10]
inactive: all other assays above

Cc1cc(C(C)(C)C)c(O)c(C)c1CC1=NCCN1
not listed: [9] | [10]
inactive: all other assays above

Clc1ccc(C(c2ccccc2Cl)C(Cl)Cl)cc1 (stereo not drawn)
not listed: [4] | [10]
inactive: all other assays above

CN(C)c1nc(N(C)C)nc(N(C)C)n1
not listed: [10]
inactive: all other assays above

COc1ccccc1OCC(O)CN1CCN(CC(=O)Nc2c(C)cccc2C)CC1 (stereo not drawn)
not listed: [10]
inactive: all other assays above

Cc1ccc(-c2cc(C(F)(F)F)nn2-c2ccc(S(N)(=O)=O)cc2)cc1
inactive: [1] | [2] | [3] | [9]

CC(=O)OCC(CCn1cnc2cnc(N)nc21)COC(C)=O
inactive: [1] | [3] | [4] | [5] | [6]

NCCCCCC(=O)O
not listed: [9] | [10]
inactive: all other assays above

Nc1ccn([C@H]2CC[C@@H](CO)O2)c(=O)n1
not listed: [4] | [10]
inactive: all other assays above

Cn1cnc2c1c(=O)[nH]c(=O)n2C
not listed: [10]
inactive: all other assays above

CN1CCC(=C2c3ccccc3CC(=O)c3sccc32)CC1
not listed: [1] | [9] | [10]
inactive: all other assays above

O=c1[nH]cc(F)c(=O)[nH]1
not listed: [1] | [10]
inactive: all other assays above

O=C(Nc1ccc([N+](=O)[O-])cc1Cl)c1cc(Cl)ccc1O
not listed: [1] | [10]
inactive: all other assays above

Nc1nc2c(ncn2COC(CO)CO)c(=O)[nH]1
inactive: [2] | [3] | [4] | [5] | [6] | [9]

CC12CC3CC(C)(C1)CC(N)(C3)C2
not listed: [1] | [10]
inactive: all other assays above

CCOC(=O)C(C)(C)Oc1ccc(Cl)cc1
not listed: [1] | [10]
inactive: all other assays above

CC[N+](CC)(CC)CCOc1cccc(OCC[N+](CC)(CC)CC)c1OCC[N+](CC)(CC)CC
not listed: [1] | [10]
inactive: all other assays above

CN(C)C(=O)C(CCN1CCC(O)(c2ccc(Cl)cc2)CC1)(c1ccccc1)c1ccccc1
inactive: [2] | [3] | [5] | [6] | [7] | [8]

Cn1ccc2cc3c(cc21)CCN3C(=O)Nc1cccnc1
not listed: [1] | [10]
inactive: all other assays above

OCCN(CCO)c1nc(N2CCCCC2)c2nc(N(CCO)CCO)nc(N3CCCCC3)c2n1
inactive: [2] | [3] | [4] | [5] | [6] | [8]
